Values without a mark were called inactive. How the calls were made is not given here.

The target of this assay is Pantothenate synthetase (Mycobacterium tuberculosis (strain ATCC 25618 / H37Rv)) (UniProt P9WIL5). Description: Recombinant Mtb pantothenate synthetase (PanC) inhibitors, coupled enzyme, confirmatory (AID 375).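 Further: 0% = full reaction with vehicle and 100% = no enzyme background.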 The note with it: coupled enzyme assay; at 10 µM, stronger effect = higher value.
Chain of Pantothenate synthetase (Mycobacterium tuberculosis (strain ATCC 25618 / H37Rv)) (P9WIL5 whole entry, looked up): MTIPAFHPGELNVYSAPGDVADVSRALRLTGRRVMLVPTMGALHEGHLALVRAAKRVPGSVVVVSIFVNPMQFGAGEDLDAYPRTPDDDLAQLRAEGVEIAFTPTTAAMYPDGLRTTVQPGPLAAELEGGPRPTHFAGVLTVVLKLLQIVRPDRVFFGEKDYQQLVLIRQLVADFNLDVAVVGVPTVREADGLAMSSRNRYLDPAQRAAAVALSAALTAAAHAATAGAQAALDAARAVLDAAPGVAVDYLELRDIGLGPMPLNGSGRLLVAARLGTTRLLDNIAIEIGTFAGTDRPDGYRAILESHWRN
As a reminder, the inhibition is the drop in the measured response relative to a control, in per cent. Take `CC1CC(NC(=O)c2cnc3n(c2=O)CCS3)CC(C)(C)C1` (stereo not given): the inhibition is 5%.

`N#Cc1c(/N=C/c2ccco2)sc2c1CCC2`: the inhibition is 0%.

For `O=C(NCc1ccccn1)c1cc(-n2cnnc2)ccc1Cl`, the inhibition is 0%.

Consider `CCOC(=O)N1CCN(CC(=O)Nc2cc(C)nn2-c2nc3ccccc3s2)CC1`, for which the inhibition is 0%.

`COc1ccc(OC)c(-c2nc3c(C)n[nH]c(=O)c3[nH]2)c1`: the inhibition was 0%.

Regarding `CCOC(=O)c1c(N)sc(C(=O)N2CCOCC2)c1C`, the inhibition was 4%.

In the case of `O=C(CCN1C(=O)COc2ccccc21)NCCCN1CCN(c2ccccc2F)CC1`, the inhibition was 0%.

`CC1=C(C(=O)Nc2ccccc2)C(c2cccs2)C(C#N)=C(SCC#N)N1` (stereo not given): the inhibition is 5%.

For `CCOC(=O)N1CCC2(CC1)CC(=O)c1c(ccc3oc(C(=O)O)c(C)c13)O2`, the inhibition was 0%.

In the case of `Cc1cccc(-n2ncc3c(N)ncnc32)c1`, the inhibition was 3%.

Regarding `COc1cccc(Nc2nc(=O)[nH]nc2C)c1`, the inhibition is 8%.

Consider `COc1ccc(OC)c(NC(=O)C23CCC(C)(C(=O)C2)C3(C)C)c1` (stereo not given), for which the inhibition is 3%.

With `O=C(Nc1ncnc2sc3c(c12)CCC3)c1ccco1`, the inhibition was 0%.

As to `COc1cc(C2c3c(oc4ccccc4c3=O)C(=O)N2c2ccc(C)cn2)ccc1O` (stereo not given), the inhibition is 0%.

As to `COc1ccccc1Nc1ccc(C(=O)NC2CCCCC2)cn1`, the inhibition was 0%.

On to `Cc1ccc(-c2nnc3ccc(SCC(=O)NCc4ccco4)nn23)cc1`, for which the inhibition is 0%.

For the molecule `Cc1c(C#N)c(N)c(C(=O)c2ccccc2)n1Cc1ccccc1`, the inhibition was 0%.

As for `CCCOc1cccc(C(=O)Nc2cc(NC(=O)c3ccco3)ccc2OC)c1`, the inhibition was 0%.

Regarding `CCOC(=O)N1CCC(NC(=O)c2ccc3c(c2)N(CC)CCS3)CC1`, the inhibition was 5%.

Regarding `O=C(Nc1ccncc1)c1cc2ccccc2o1`, the inhibition was 3%.

With `CSCCC(NC(=O)c1ccco1)C(=O)O` (stereo not given), the inhibition was 0%.

With `c1ccc(N=P(c2nc3ccccc3o2)(N2CCOCC2)N2CCOCC2)cc1`, the inhibition is 0%.

For the molecule `CCCNc1nc2c(c(=O)n(C)c(=O)n2C)n1Cc1cccc(C)c1`, the inhibition is 0%.

As for `Cc1ccc2[nH]c3c(c2c1)CCc1cn[nH]c1-3`, the inhibition is 0%.

For the molecule `COc1ccc(-n2nc3cc(C)c(N)c(Br)c3n2)cc1`, the inhibition was 0%.

Turning to `CCOc1cccc(C(=O)Nc2cccc(-c3nc4ncccc4o3)c2C)c1`, the inhibition is 10%.

Take `CC1CCN(S(=O)(=O)c2cccc(C(=O)Nc3ccccn3)c2)CC1`: the inhibition is 0%.

As for `COc1cccc(C2=NOC(C(=O)N3CCc4ccccc4C3)C2)c1` (stereo not given), the inhibition is 0%.

For `CCCn1cnc2c(cnn2-c2ccc(F)cc2)c1=O`, the inhibition is 4%.

Take `CCc1c(C(=O)NCCc2ccc(OC)c(OC)c2)[nH]c(C)c1C(C)=O`: the inhibition is 12%.

Consider `O=C(NCC1CCCO1)c1ccc(N2CCCCC2)nc1` (stereo not given), for which the inhibition was 0%.

For the molecule `c1ccc(OCc2nc3ccccc3[nH]2)cc1`, the inhibition was 0%.

For the molecule `CCOC(=O)C1CCN(c2c(NC3CCCCCCC3)c(=O)c2=O)CC1`, the inhibition is 3%.

For the molecule `CC(C)C(NC(=O)OCc1ccccc1)C(=O)OCC(=O)NCc1ccco1` (stereo not given), the inhibition is 7%.

Consider `Cc1ccc(C2CC(c3ccc(C)cc3)n3nc(N)nc3N2)cc1` (stereo not given), for which the inhibition is 5%.

As for `c1ccc(-c2nnc(CSc3nncs3)o2)cc1`, the inhibition was 0%.

As for `CN1CCc2nc(SCC(=O)Nc3ccc(F)cc3)c(C#N)cc2C1`, the inhibition is 8%.

With `CC(=O)O[C@H]1C[C@@H]2CC[C@@H]3[C@H](CC[C@@]4(C)[C@H]3C[C@H]([N+]3(C)CCCCC3)[C@@H]4OC(C)=O)[C@@]2(C)C[C@@H]1[N+]1(C)CCCCC1`, the inhibition is 0%.

For `CC(C)C[C@H]1C(=O)N2CCC[C@H]2[C@]2(O)O[C@](NC(=O)[C@@H]3C=C4c5cccc6[nH]c(Br)c(c56)CC4N(C)C3)(C(C)C)C(=O)N12` (stereo not given in full), the inhibition is 4%.

In the case of `Cc1cc2oc(=O)cc(C)c2c(=O)o1`, the inhibition was 4%.

Source of the values: PubChem BioAssay.
